Results filed as inconclusive are left out. The source made the active and inactive calls. Calls come from the whole dose curve; as a rule, active = well fitted activation curve with a large enough effect in the repeat runs; inconclusive = weak or mixed curves, or effect the other way; inactive = no such curve, though single readings can be large or run the other way.
Test: qHTS assay to identify small molecule agonists of the retinoic acid receptor (RAR) signaling pathway (AID 1159553)
Conditions: C3RL4 RARE luciferase reporter, agonist, 6 h; series mostly up to 73.3 µM
In short: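 Luminescence from a RARE-driven luciferase reporter in C3RL4 cells served as the read-out, measured after 30 min with detection reagent at room temperature. Compounds in DMSO were applied for 6 hr at 37 C following overnight seeding.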
For `C1N2CN3CN1CN(C2)C3`, the outcome was “inactive”.
For `CC(=O)NS(=O)(=O)c1ccc(N)cc1`, the outcome was “inactive”.
With `CNC[C@H](O)c1cccc(O)c1` the outcome was “inactive”.
In the case of `O=S(=O)(O)c1ccc2cc(O)ccc2c1`, the outcome is reported as “inactive”.
For `Cc1ccc(O)cc1`, the outcome was “inactive”.
In the case of `Cn1cc[nH]c1=S`, the outcome is reported as “inactive”.
In the case of `COc1c2occc2cc2ccc(=O)oc12`, the outcome is reported as “inactive”.
In the case of `NS(=O)(=O)c1cc(C(=O)O)c(NCc2ccco2)cc1Cl`, the outcome is reported as “inactive”.
For `O=C(C1CCCCC1)N1CC(=O)N2CCc3ccccc3C2C1` (stereo not drawn), the outcome was “inactive”.
For `CC(=O)Nc1nnc(S(N)(=O)=O)s1`, the outcome was “inactive”.
With `Nc1ccc(O)c(C(=O)O)c1` the outcome was “inactive”.
With `CCCCC(CC)COC(=O)/C=C/c1ccc(OC)cc1` (stereo not drawn) the outcome was “inactive”.
With `Cc1ccccc1C(OCCN(C)C)c1ccccc1` (stereo not drawn) the outcome was “inactive”.
In the case of `Nc1ccc(S(=O)(=O)Nc2nccs2)cc1`, the outcome is reported as “inactive”.
With `Cc1ccc(S(=O)(=O)NC(=O)NN2CCCCCC2)cc1` the outcome was “inactive”.
In the case of `NC(=O)c1ccccc1O`, the outcome is reported as “inactive”.
With `CC(C)(Oc1ccc(C2CC2(Cl)Cl)cc1)C(=O)O` (stereo not drawn) the outcome was “inactive”.
For `CC(O)C(=O)O` (stereo not drawn), the outcome was “inactive”.
In the case of `CCCCC1C(=O)N(c2ccccc2)N(c2ccccc2)C1=O`, the outcome is reported as “inactive”.
For `CCC1(c2ccccc2)C(=O)NCNC1=O`, the outcome was “inactive”.
For `CC(O)CN(CCN(CC(C)O)CC(C)O)CC(C)O` (stereo not drawn), the outcome was “inactive”.
In the case of `CCCN(CCC)S(=O)(=O)c1ccc(C(=O)O)cc1`, the outcome is reported as “inactive”.
With `O=C(O)CCCCCCCC(=O)O` the outcome was “inactive”.
For `Cc1cc(=O)n(-c2ccccc2)n1C`, the outcome was “inactive”.
With `Nc1ccc(S(=O)(=O)c2ccc(N)cc2)cc1` the outcome was “inactive”.
In the case of `CCCNC(=O)NS(=O)(=O)c1ccc(Cl)cc1`, the outcome is reported as “inactive”.
With `Cc1noc(NS(=O)(=O)c2ccc(N)cc2)c1C` the outcome was “inactive”.
In the case of `CC(C)[C@@H]1CC[C@@H](C)C[C@H]1O`, the outcome is reported as “inactive”.

From PubChem BioAssay (Tox21)
